Records with an inconclusive call do not appear. Calls of active or inactive are those of the source. Unless noted, the call rests on the fitted dose curve; in most records, active means well fitted curve in the direction sought with a large enough effect in the repeat runs; inconclusive means weak or mixed curves; inactive means no such curve, though single readings can be large; an effect the other way counts as inactive or inconclusive.
How the values were obtained:
[1] = biological target: Thyrotropin receptor (Homo sapiens) (UniProt P16473); assay: qHTS assay to identify small molecule agonists of the thyroid stimulating hormone receptor (TSHR) signaling pathway (AID 1224843; calls by dose curve; further: nearly all actives have a fitted effect of over 45% in size)
Outline: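 Using 15 concentrations per compound in triplicate, cAMP production was monitored in TSHR-HEK293 cells after 30 min compound incubation at RT; HTRF reagents followed, with fluorescence intensity recorded after 1 h.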

[2] = qHTS assay to identify small molecule agonists of the hypoxia (HIF-1) signaling pathway - cell viability counter screen (AID 1224844; calls by dose curve; further: nearly all actives have a fitted effect of over 50% in size)
Outline: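 Cytotoxicity was measured in parallel with the HRE-driven beta-lactamase readout: after 17 hrs of compound exposure at 37C, HRE-bla ME-180 cells received CellTiter-Glo and luminescence was recorded 30 min later.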

[3] = qHTS assay to identify small molecule agonists of H2AX (AID 1224845; active means well fitted activation curve with a large enough effect in the signal ratio in the repeat runs, not every such curve was filed as active; the % refers to the signal ratio)
Outline: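 Wild-type CHO-K1 cells plated overnight, then exposed 3 hr at 37C to compounds at 15 concentrations (0.76% DMSO). Lysed, then HTRF anti-pH2AX(S139)-cryptate/anti-H2AX-d2 detection after 24 hr at room temperature; emissions 665 and 620 nm.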

[4] = qHTS assay to identify small molecule agonists of the hypoxia (HIF-1) signaling pathway (AID 1224846; active means well fitted activation curve with a large enough effect in the signal ratio in the repeat runs, not every such curve was filed as active; the % refers to the signal ratio)
Outline: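 Compounds from the Tox21 10K library, dissolved in DMSO, are tested for induction of a hypoxia response element–controlled beta-lactamase reporter in ME-180 cells. Exposure lasts 17 hrs at 37C after a 5 hr settling period, followed by CCF4-AM FRET substrate.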

[5] = qHTS assay to identify small molecule agonists of H2AX - cell viability counter screen (AID 1224847; calls by dose curve; further: top concentration of the series differs between compounds; nearly all actives have a fitted effect of over 30% in size)
Outline: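 Counter-screen for viability: CellTiter-Glo ATP luminescence read after 3 h compound treatment (15-point titration, 0.76% DMSO final) of CHO-K1 cells at 37C, with 30 min room-temperature reagent incubation.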

[6] = qHTS RealTime-Glo MT Cell Viability Assay in HepG2 cells - 24 hour (AID 1224867); further: nearly all actives have a fitted effect of over 50% in size
Outline: (§1)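 HepG2 cells were seeded at 600 cells/well together with NanoLuc luciferase and a cell-permeant prosubstrate, preincubated 5 h at 37 C/5% CO2, then pin-dosed with compounds in DMSO. Nonlytic luminescence from viable cells was read at each time point.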

[7] = qHTS RealTime-Glo MT Cell Viability Assay in HEK293 cells - 32 hour (AID 1224868); further: top concentration of the series differs between compounds; nearly all actives have a fitted effect of over 50% in size
Outline: (§2)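 HEK293 cells were seeded at 600 cells/well together with NanoLuc luciferase and cell-permeant prosubstrate, preincubated 5 h at 37 C/5% CO2, then given compound in DMSO by pintool. Luminescence from viable-cell prosubstrate reduction was read repeatedly over 40 h.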

[8] = A CellTox Green Cytotoxicity Assay to monitor cytotoxicity in HEK293 cells - 0 hour (AID 1224869); further: nearly all actives have a fitted effect of over 50% in size
Outline: (§3)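 Cells (HEK293, 600/well) and dye reagent are dispensed together. After 5 h at 37 C, 23 nL compound is pinned in. Plates stay at 37 C for 40 h with fluorescence read at 0h, 8h, 16h, 24h, 32h and 40h.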

[9] = qHTS RealTime-Glo MT Cell Viability Assay in HepG2 cells - 40 hour (AID 1224870); further: nearly all actives have a fitted effect of over 50% in size
Outline: (§4)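 HepG2 cells mixed with RealTime-Glo MT reagents (NanoLuc plus cell-permeant prosubstrate) were seeded at 600 cells/well, incubated 5 h at 37 C/5% CO2, then pinned with compounds in DMSO; nonlytic luminescence tracked viability during 40 h treatment.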

[10] = A CellTox Green Cytotoxicity Assay to monitor cytotoxicity in HEK293 cells - 40 hour (AID 1224871); further: nearly all actives have a fitted effect of over 45% in size
Outline: as §3

[11] = qHTS RealTime-Glo MT Cell Viability Assay in HEK293 cells - 16 hour (AID 1224872)
Outline: as §2

[12] = qHTS RealTime-Glo MT Cell Viability Assay in HepG2 cells - 8 hour (AID 1224873); further: nearly all actives have a fitted effect of over 55% in size
Outline: as §4

[13] = qHTS RealTime-Glo MT Cell Viability Assay in HEK293 cells - 40 hour (AID 1224874); conditions: RealTime-Glo luminescence; max response: active compounds read low; further: nearly all actives have a fitted effect of over 50% in size
Outline: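 Real-time viability in HEK293: signal arises when living cells convert a prosubstrate for NanoLuc in the medium, so luminescence tracks viable cell number. Compound (23 nL, DMSO) added 5 h post-seeding; kinetic reads at 0–40 h, 37 C.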

[14] = A CellTox Green Cytotoxicity Assay to monitor cytotoxicity in HEK293 cells - 24 hour (AID 1224875); further: nearly all actives have a fitted effect of over 45% in size
Outline: as §3

[15] = A CellTox Green Cytotoxicity Assay to monitor cytotoxicity in HepG2 cells - 16 hour (AID 1224876); further: nearly all actives have a fitted effect of over 45% in size
Outline: (§5)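 Cells and non-lytic dye reagent are dispensed together (600 HepG2 cells/well) and incubated 5 h before DMSO compound transfer. Kinetic fluorescence is then recorded in the same wells during 40 h at 37 C.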

[16] = qHTS RealTime-Glo MT Cell Viability Assay in HepG2 cells - 32 hour (AID 1224877); further: nearly all actives have a fitted effect of over 55% in size
Outline: as §1

[17] = A CellTox Green Cytotoxicity Assay to monitor cytotoxicity in HepG2 cells - 24 hour (AID 1224878); further: nearly all actives have a fitted effect of over 45% in size
Outline: as §5

[18] = A CellTox Green Cytotoxicity Assay to monitor cytotoxicity in HepG2 cells - 40 hour (AID 1224879); further: nearly all actives have a fitted effect of over 40% in size
Outline: as §5

[19] = qHTS assay to identify small molecule agonists of the estrogen related receptor (ERR) signaling pathway from Tox21 library (AID 1224849; calls by dose curve; further: nearly all actives have a fitted effect of over 15% in size); conditions: ERR reporter cell line, ONE-Glo luciferase, 18 h; at 92.4 µM (top of the series) unless noted
Outline: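 Cells carrying the ERR reporter were plated and allowed to settle for 6 h, exposed to library compounds for 18 h at 37 C, then lysed with ONE-Glo and luminescence measured.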
On the % scale 0 is the no-effect control and ±100 the full control effect.

Sequence of Thyrotropin receptor (Homo sapiens) (P16473 whole entry, looked up): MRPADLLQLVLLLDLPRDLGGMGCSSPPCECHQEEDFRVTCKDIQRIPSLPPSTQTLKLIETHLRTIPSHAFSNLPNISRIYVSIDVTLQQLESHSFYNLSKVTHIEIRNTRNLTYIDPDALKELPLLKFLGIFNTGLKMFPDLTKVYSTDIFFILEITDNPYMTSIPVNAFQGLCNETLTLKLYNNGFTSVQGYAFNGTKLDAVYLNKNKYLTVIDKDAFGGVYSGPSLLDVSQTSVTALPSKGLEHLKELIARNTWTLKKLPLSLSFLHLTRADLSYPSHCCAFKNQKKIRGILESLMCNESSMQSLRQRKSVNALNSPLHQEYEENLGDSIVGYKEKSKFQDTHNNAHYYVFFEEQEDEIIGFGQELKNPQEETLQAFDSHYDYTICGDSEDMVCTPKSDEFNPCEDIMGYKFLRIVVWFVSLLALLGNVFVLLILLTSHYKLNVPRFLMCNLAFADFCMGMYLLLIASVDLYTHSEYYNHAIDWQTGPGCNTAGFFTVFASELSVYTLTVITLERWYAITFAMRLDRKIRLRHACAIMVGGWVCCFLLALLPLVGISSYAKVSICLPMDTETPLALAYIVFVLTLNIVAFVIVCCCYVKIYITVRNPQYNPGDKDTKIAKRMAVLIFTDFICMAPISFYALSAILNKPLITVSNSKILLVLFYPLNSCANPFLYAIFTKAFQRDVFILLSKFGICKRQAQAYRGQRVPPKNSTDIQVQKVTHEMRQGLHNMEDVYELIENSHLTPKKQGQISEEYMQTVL

CN(CCOc1ccc(NS(C)(=O)=O)cc1)CCc1ccc(NS(C)(=O)=O)cc1
inactive: Potency [1] | outcome [2] | outcome [3] | outcome [4] | Potency [5] | outcome [6] | Potency [7] | outcome [8] | outcome [9] | Potency [10] | Potency [11] | outcome [12] | max response [13] -0.0536% | outcome [14] | outcome [15] | outcome [16] | outcome [17] | Potency [18]

CC(=O)c1sc(C)nc1C
inactive: Potency [1] | outcome [2] | outcome [3] | outcome [4] | Potency [5] | activity change, positive = activation [19] -11% | outcome [6] | outcome [8] | outcome [9] | Potency [10] | Potency [11] | outcome [12] | max response [13] -23.3% | outcome [14] | outcome [16] | outcome [17] | Potency [18]

CC(CN)CC(C)(C)CCN (configuration not stated)
inactive: Potency [1] | outcome [2] | outcome [3] | outcome [4] | Potency [5] | outcome [6] | Potency [7] | outcome [8] | outcome [9] | Potency [10] | Potency [11] | outcome [12] | max response [13] 6.3% | outcome [14] | outcome [15] | outcome [16] | outcome [17] | Potency [18]

O=C1CC(c2ccc(Cl)cc2)CC(=O)N1
inactive: Potency [1] | outcome [2] | outcome [3] | outcome [4] | Potency [5] | outcome [6] | Potency [7] | outcome [8] | outcome [9] | Potency [10] | Potency [11] | outcome [12] | max response [13] -1.95% | outcome [14] | outcome [15] | outcome [16] | outcome [17] | Potency [18]

Cc1cccc(OCC(O)CNC(C)(C)C)c1C (configuration not stated)
inactive: Potency [1] | outcome [2] | outcome [3] | outcome [4] | Potency [5] | outcome [6] | Potency [7] | outcome [8] | outcome [9] | Potency [10] | Potency [11] | outcome [12] | max response [13] 0.394% | outcome [14] | outcome [15] | outcome [16]

CC(C)OC(=O)CCCCC(=O)OC(C)C
inactive: Potency [1] | outcome [2] | outcome [3] | outcome [4] | Potency [5] | outcome [6] | Potency [7] | outcome [8] | outcome [9] | Potency [10] | Potency [11] | outcome [12] | max response [13] 13.3% | outcome [14] | outcome [15] | outcome [16] | outcome [17] | Potency [18]

CC(C)(C)c1nnc(NS(=O)(=O)c2ccc(N)cc2)s1
inactive: Potency [1] | outcome [2] | outcome [3] | outcome [4] | Potency [5] | outcome [6] | Potency [7] | outcome [8] | outcome [9] | Potency [10] | Potency [11] | outcome [12] | max response [13] 2.09% | outcome [14] | outcome [15] | outcome [16] | Potency [18]

Source: PubChem BioAssay (Tox21)
